HT1080 IDH1KD tx: HT-1080 IDH1 knockdown cell toxicity (counter line); HT-1080 IDH1 knockdown viability, ATP luminescence, 48 h; Potency, µM (highest dose often 46.1 µM), for inactives: at the top dose activity, negative = toxicity, most hits filed as cytotoxic; 360,000 tested, 2% active; AID 686971;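 further: potency means the concentration at half of the fitted maximal effect; 0% = DMSO wells and -100% = cell-free medium wells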
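Cytotoxicity counter-line: IDH1KD HT-1080, 48 h, CellTiter-Glo. Curves classed by r2, magnitude and activity.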
DT40 TDP1 CPT: growth inhibition of DT40 Tdp1-/-;hTDP1 cells with camptothecin (screen for TDP1 inhibitors); Potency, µM (titrated, usually from 46.2 µM), inactives show top-dose activity change, negative = growth inhibition, actives largely listed as inhibitors; 420,000 tested, 12% active; chicken DT40 Tdp1-/-;hTDP1 cells + 20 nM CPT, ATP luminescence, 48 h; further: potency means the concentration at half of the fitted maximal effect; nearly all actives have a fitted effect of over 55% in size
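Chicken DT40 Tdp1-/- cells stably complemented with human TDP1 were seeded at 400 cells/well in medium containing 20 nM camptothecin, exposed to pin-transferred compounds, and grown at 37 °C for at least 48 hr. Viability was read as ATP luminescence.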
12-LOX inh: blocks human arachidonate 12S-lipoxygenase. purified 12hLO, xylenol orange hydroperoxide absorbance. Potency, µM (highest dose often 108 µM), for the others: at the highest dose activity change, negative = inhibition, usual class: inhibitors. 580,000 tested, 1.1% active; further: potency means the concentration at half of the fitted maximal effect
Target sequence (P18054 whole entry, looked up): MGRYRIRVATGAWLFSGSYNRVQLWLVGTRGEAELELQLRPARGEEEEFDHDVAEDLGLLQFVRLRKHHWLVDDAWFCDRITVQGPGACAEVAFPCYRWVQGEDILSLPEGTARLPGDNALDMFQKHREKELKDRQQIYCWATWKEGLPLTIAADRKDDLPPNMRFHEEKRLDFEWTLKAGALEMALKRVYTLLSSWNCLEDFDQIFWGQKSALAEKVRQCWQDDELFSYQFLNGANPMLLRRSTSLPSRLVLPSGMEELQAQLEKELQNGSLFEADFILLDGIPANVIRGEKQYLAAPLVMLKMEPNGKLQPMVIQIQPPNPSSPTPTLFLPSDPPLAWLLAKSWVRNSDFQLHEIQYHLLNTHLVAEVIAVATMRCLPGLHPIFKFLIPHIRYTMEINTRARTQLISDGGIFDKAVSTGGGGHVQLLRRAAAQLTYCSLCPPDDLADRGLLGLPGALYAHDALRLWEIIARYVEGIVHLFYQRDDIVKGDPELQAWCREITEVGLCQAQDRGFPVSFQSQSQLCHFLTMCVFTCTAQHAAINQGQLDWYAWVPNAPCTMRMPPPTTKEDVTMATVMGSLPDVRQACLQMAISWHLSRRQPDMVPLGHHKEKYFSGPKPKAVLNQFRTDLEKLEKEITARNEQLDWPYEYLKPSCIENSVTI
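Hydroperoxide product was detected by ferrous iron/xylenol orange as the 573 to 405 nm absorbance ratio. Arachidonic acid at 40 uM (final) was turned over for 30 min at room temperature by 150 nM human 12hLO, pH 7.0 Hepes buffer, after 15 min compound preincubation.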
IL1B secr inh: inhibitors of inflammasome signaling (IL-1 beta secretion); THP-1 LPS/ATP IL-1B secretion, AlphaLISA, 16 h; stronger effect = lower value; activity change, % at 57.5 µM; 360,000 tested, 4.7% active; in the data active means activity change below about -50%; inconclusive means mostly about -30% to -49%
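Secreted IL-1B measured by AlphaLISA bead assay after 16 h compound exposure of THP-1 cells; compounds (final up to 57.5 uM) added 1 h before LPS (250 ng/mL) and ATP (1.25 mM) stimulation; lower signal means less secretion.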
DT40 TDP1 no CPT: qHTS for Inhibitors of human tyrosyl-DNA phosphodiesterase 1 (TDP1): qHTS in cells in absence of CPT; DT40 Tdp1-/- hTDP1 cells, no CPT, ATP luminescence, 48 h; Potency, µM (highest dose often 46.2 µM), for inactives: at the highest dose activity change, negative = growth inhibition, most hits filed as inhibitors; 420,000 tested, 15% active; further: potency means the concentration at half of the fitted maximal effect; nearly all actives have a fitted effect of over 55% in size
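Chicken DT40 Tdp1-/- cells stably complemented with human TDP1 were seeded at 400 cells/well with DMSO in place of 20 nM camptothecin. After compound pinning, cells grew at least 48 hr at 37 °C; viability read by CellTiter-Glo luminescence.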
HT1080NT lethal: kills 2HG-producing HT-1080-NT fibrosarcoma cells; 360,000 tested, 1.6% active; HT-1080-NT fibrosarcoma viability, CellTiter-Glo ATP luminescence, 48 h; Potency, µM (top dose mostly 46.1 µM), for inactives: at the top dose activity, negative = less viability, usual class: cytotoxic;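 further: NT is the 2HG producing partner of a matched IDH1 knockdown line; potency means the concentration at half of the fitted maximal effect; 0% = DMSO-treated cells and -100% = media-only wells without cells; nearly all actives have a fitted effect of over 55% in size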
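Read-out is CellTiter-Glo luminescence after 10 minutes at room temperature, following 48 hours' compound treatment of HT-1080-NT cells (750 cells/well, RPMI, 5% FBS, 37 degrees C).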
An asterisk follows results filed as active; i = inactive; ? = inconclusive; / = no result given; [ ] = dose if it differs, or a comment. Many of the other results were omitted from the sample, so hits are more common in it than they were. Unless noted, the call rests on the fitted dose curve; in most records, active means well fitted curve in the direction sought with a large enough effect; inconclusive means small, poorly fitted or top-dose-only effect, or another doubt; inactive means no such curve, though single readings can be large; an effect the other way counts as inactive or inconclusive. Unless noted, on the % scale 0 is the no-effect control and ±100 the full control effect.

SMILES	HT1080 IDH1KD tx	DT40 TDP1 CPT	12-LOX inh	IL1B secr inh	DT40 TDP1 no CPT	HT1080NT lethal
CCOC(=O)c1ccccc1NC(=O)CSc1ncc(C(=O)OCC)c(N)n1	4.3%	?	?	11.1	?	0.0%
C[S+](=O)([O-])N1CCC2(CCN(Cc3cccs3)c3ccccc3O2)CC1	/	/	-1.5%	/	/	/
O=C(N/N=C/c1ccccn1)c1cc(-c2ccc(Cl)cc2)nc2ccccc12	-6.5%	3.26µM*	-7.5%	-102.5*	8.2µM*	-5.9%
O=C(COc1ccc(F)cc1)Nc1ccc2oc(-c3ccccc3F)nc2c1	/	/	3.1%	/	/	/
CC(/C=C/c1ccc2c(c1)OCO2)=N/NC(=O)c1ccc(C)nc1	-25.6%	?	26.5%	i	23.1µM*	-19.2%
O=C1CC2CCN(C(=O)c3ccccc3)CC2CCN1 (stereo not drawn)	/	/	50.1µM*	/	/	/
CCOc1cc(NC(=O)c2ccco2)c(OCC)cc1NC(=O)Cc1cccc(OC)c1	-17.0%	?	0.0%	-21.4	25.9µM*	-8.7%
O=C(COc1ccc(Cl)cc1)N1CCN(C(=O)c2cccs2)CC1	-9.5%	-16.3%	2.1%	-73.2*	-27.0%	2.4%
COCCCNCCCCOc1ccc(C)cc1[N+](=O)[O-]	-0.3%	-0.4%	-31.4%	-6.5	-28.1%	0.4%
CCOC(=O)c1c(C)[nH]c(C(=O)OCC(=O)N(CC(C)C)c2c(N)n(Cc3ccccc3)c(=O)[nH]c2=O)c1C	-2.0%	?	-26.8%	-6.9	?	-4.3%
C=CCC[C@H](Cc1ccc(F)cc1)C(=O)OC[C@@H]1CCCN1C(=O)[C@@H](CC=C)CC(=O)NCCO	-5.0%	?	-9.1%	5.8	20.6µM*	6.6%
COc1ccc(CCNC(=S)NC(=O)c2ccc(Br)cc2)cc1OC	-4.9%	?	28.2µM*	22.9	?	1.4%
CC(C)Cn1c(N)c(C(=O)COC(=O)c2ccc3ccccc3n2)c(=O)n(C)c1=O	-8.0%	16.4µM*	0.0%	10.7	16.4µM*	-9.3%
COc1ccc(C(=O)N2CCC3(CCCN(Cc4cc(C(F)(F)F)cc(C(F)(F)F)c4)C3)CC2)cc1	/	20.6µM*	?	/	?	/
CCSc1ccc([C@@H]2[C@H]3C(=O)N(C)C(=O)[C@H]3[C@]3(C(=O)OC)CCCCN23)cc1	?	?	-9.3%	20.5	16.4µM*	-24.3%
CC/C(=N/NC(=O)C1CC1(c1ccc(C)cc1)c1ccc(C)cc1)c1ccccc1 (stereo not drawn)	/	/	19.4%	/	/	/
CCOc1ccc(N(CC(=O)NC2CCCC2)C(=O)CCC(=O)Nc2nccs2)cc1	-1.9%	-10.9%	-11.5%	-51.6*	-23.5%	2.7%
Cc1cccnc1NC(=O)c1ccc2c(c1)OCCO2	13.9%	0.8%	8.4%	-5.0	-8.9%	10.6%
Cc1ccc(C)c2sc(N3CCN(C(=O)c4ccc([N+](=O)[O-])o4)CC3)nc12	?	8.2µM*	4.5%	-102.8*	?	?
O=C(c1ccccc1OCC1CCCN(Cc2ccncc2F)C1)N1CCCC1 (stereo not drawn)	/	/	11.8%	/	/	/
CC12CC3CC(C)(C1)CC(NCc1ccccn1)(C3)C2	/	/	-4.2%	/	/	/
COc1ccc(NC(=O)C(C)(C)Oc2ccc(Cl)cc2)cn1	4.7%	-3.3%	?	-1.7	9.5%	9.1%
CC1CCCCC12CCc1cc3c4c(c(=O)oc3cc1O2)CCCC4 (stereo not drawn)	/	/	-7.9%	/	/	/
CCN(CC)S(=O)(=O)NC(C)Cc1ccco1 (stereo not drawn)	/	/	-45.2%	/	/	/
CCCNC(=O)C1(C)CCN(CCC(=O)c2ccc(Br)cc2)C1 (stereo not drawn)	?	2.59µM*	?	-13.8	3.26µM*	-20.4%
SMILES	HT1080 IDH1KD tx	DT40 TDP1 CPT	12-LOX inh	IL1B secr inh	DT40 TDP1 no CPT	HT1080NT lethal
O=C(Nc1ccc2c(c1)N(S(=O)(=O)c1cccs1)CCC2)c1c(F)cccc1F	3.3%	?	-2.9%	-8.3	16.4µM*	4.6%
COc1cc(C(=O)C(=O)N2CCN(c3ccccc3)CC2)cc(OC)c1OC	7.31µM*	3.66µM*	?	40.1	3.66µM*	?
CC(=O)c1cnc2nc(SCc3cccc(C)c3)nn2c1C	5.9%	?	10.2%	-12.5	14.6µM*	4.0%
COc1ccc(NS(=O)(=O)c2ccc(NC(=S)NCC3CCCO3)cc2)cc1 (stereo not drawn)	-17.3%	14.6µM*	42.4%	47.9	?	-4.7%
COc1ccc(C2NC(=S)NC3=C2CCCC3=C2SCCS2)cc1 (stereo not drawn)	6.51µM*	2.31µM*	?	-81.7*	2.91µM*	9.2µM*
COc1cc(C2c3c(oc4ccccc4c3=O)C(=O)N2c2ccc(C)cn2)ccc1O (stereo not drawn)	10.3%	?	326.2%	42.6	-11.8%	12.9%
COc1ccc(C(=O)Nc2ccccc2C(=O)Nc2cc(C)ccn2)cc1	?	?	0.0%	-22.6	18.4µM*	?
CCN(CC)C(=O)COC(=O)c1ccccc1NC(=O)c1ccco1	/	/	5.8%	/	/	/
COc1ccc(N2CC(c3noc(-c4ccc(OC(F)(F)F)cc4)n3)CC2=O)cc1 (stereo not drawn)	/	/	32.6%	/	/	/
C=C(Cl)CN1CCC(CNC(C)=O)CC1	/	/	-1.2%	/	/	/
COc1ccc(/C(C)=N/NC(=O)c2cc(-c3cccnc3)nc3ccccc23)cc1	8.5%	-23.4%	1.1%	53.0	-21.9%	9.1%
Cc1occc1C(=O)N(C)Cc1nc(-c2ccc(Cl)cc2)no1	-11.3%	25.9µM*	-29.7%	31.6	20.6µM*	-1.9%
COc1ccc(CNC(=O)c2sc(=O)n(Cc3ccc(C)cc3)c2C)cc1	-2.4%	?	0.4%	?	?	5.4%
Cc1ccc(-c2c[n+](CC(=O)N3c4ccccc4Sc4ccccc43)c3n2CCC3)cc1	?	5.17µM*	?	-57.9*	5.17µM*	?
O=C(c1ccncn1)N1C[C@@H](COCC2CC2)[C@H](c2ccncc2)C1	/	/	3.1%	/	/	/
CC(=O)OC1CC(C)(C)N(OC(=O)c2ccc(N)cc2)C(C)(C)C1	11.0%	?	0.0%	24.4	-20.1%	17.7%
O=C1CN(C(=O)c2cc(-c3ccccc3)nc3ccccc23)CCN1	/	/	0.1%	/	/	/

Screens from PubChem BioAssay.
